Data on 10 molecules can be found in PubChem BioAssay (NCATS).

Assay [1] is described as follows: S16 Schwann cell PMP22 intronic element firefly luciferase assay (AID 624032). Further: nearly all actives have a fitted effect of over 30% in size. The procedure, abridged:
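Rat S16 Schwann cells stably carrying a PMP22 intronic element-driven Fluc reporter were seeded overnight, then exposed to compounds for 24 h at 37 °C. Luminescence was normalized to PTC124 (positive control) and DMSO (0% activity).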

Assay [2] is described as follows: S16 Schwann cell PMP22 intronic element beta-lactamase assay (AID 624044; calls by dose curve; further: nearly all actives have a fitted effect of over 15% in size). The procedure, abridged: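 Rat S16 Schwann cells with beta-Lac driven by a PMP22 intronic element, compound-treated 24 h at 37 °C. LiveBLAzer FRET B/G read: 460 nm normalized to potassium clavulanate vs DMSO; 535 nm FRET as viability; concentration-effect curves classified.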
The test system of the next assay is 7G8. Description: qHTS profiling for inhibitors of Plasmodium falciparum proliferation (AID 504749). Further: nearly all actives have a fitted effect of over 60% in size. Further: potency means the concentration at half of the fitted maximal effect. The conditions noted are these: P. falciparum in erythrocytes, SYBR Green DNA, 72 h; series mostly up to 12.8 µM. Summed up: (§1)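 Parasite proliferation within erythrocytes, 72 h exposure. Endpoint: SYBR Green I fluorescence after overnight lysis at room temperature. Controls: 0.29 uM artemisinin, DMSO.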

Another assay has as its system AA1029. Described as above. The following applies: P. falciparum in erythrocytes, SYBR Green DNA, 72 h; series mostly up to 12.8 µM. The procedure, abridged: as §1
The subject of the next assay is CP194. The assay is described as above. The following applies: P. falciparum in erythrocytes, SYBR Green DNA, 72 h; series mostly up to 12.8 µM. The procedure, abridged: as §1
For the next assay, the system named is CP211. Described as above. The conditions noted are these: P. falciparum in erythrocytes, SYBR Green DNA, 72 h; series mostly up to 12.8 µM. The procedure, abridged: as §1
Another assay has as its system CP215. The assay is described as above. The following applies: P. falciparum in erythrocytes, SYBR Green DNA, 72 h; series mostly up to 12.8 µM. The procedure, abridged:
as §1

A further assay relates to CP291. The description is as above. The conditions noted are these: P. falciparum in erythrocytes, SYBR Green DNA, 72 h; series mostly up to 12.8 µM. Summed up:
as §1

The test system of a further assay is P93_24. The description is as above. The conditions noted are these: P. falciparum in erythrocytes, SYBR Green DNA, 72 h; series mostly up to 12.8 µM. The procedure, abridged: as §1
In a further assay the test system is P94_40. The assay is described as above. The following applies: P. falciparum in erythrocytes, SYBR Green DNA, 72 h; series mostly up to 12.8 µM. The procedure, abridged: as §1
The subject of a further assay is PC26. The assay is described as above. The following applies: P. falciparum in erythrocytes, SYBR Green DNA, 72 h; series mostly up to 12.8 µM. The procedure, abridged: as §1
The next assay has as its system TAB109. Described as above. The conditions noted are these: P. falciparum in erythrocytes, SYBR Green DNA, 72 h; series mostly up to 12.8 µM. The procedure, abridged:
as §1

In the next assay the test system is CP335. The assay is described as above. The following applies: P. falciparum in erythrocytes, SYBR Green DNA, 72 h; series mostly up to 12.8 µM. The procedure, abridged:
as §1

In a further assay the test system is GB4. The assay is described as above. The following applies: P. falciparum in erythrocytes, SYBR Green DNA, 72 h; series mostly up to 12.8 µM. Summed up: as §1
The next assay relates to W2. The description is as above. The conditions noted are these: P. falciparum in erythrocytes, SYBR Green DNA, 72 h; series mostly up to 12.8 µM. Summed up: as §1
Assay [3] deals with Cytochrome P450 3A4 (Homo sapiens) (UniProt P08684). As to the kind of experiment: qHTS Assay for Inhibitors and Substrates of Cytochrome P450 3A4 (AID 884). Further: nearly all actives have a fitted effect of over 50% in size. Further: potency means the concentration at half of the fitted maximal effect. Summed up:
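20 nM human CYP3A4 with 25 uM Luciferin-PPXE (at KM) in 200 mM KPO4, preincubated 10 min with compound; NADPH regeneration started a 60 min RT reaction. Luciferin detected by luminescence, normalized to 57 uM ketoconazole as full inhibition.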

Assay [4] shares this target. Description: qHTS Assay for Activators of Cytochrome P450 3A4 (AID 885). Further: nearly all actives have a fitted effect of over 65% in size. The procedure, abridged:
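Human CYP3A4 (20 nM) with Luciferin-PPXE at 25 uM (its KM) in 200 mM KPO4; 10 min compound preincubation, then NADPH regeneration and 60 min reaction at RT. Luciferin read by luminescence; normalized to 57 uM ketoconazole full inhibition.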

Assay [5] can be described thus: Confirmation and Secondary Assay for Modulators of Hemoglobin Beta Chain Splicing at IVS2 705 locus (AID 930).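 Further: HeLa cells stably expressing the EGFP-705 splicing reporter; GFP fluorescence per well restored by corrected splicing of the IVS2-705 intron in EGFP.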 Summed up:
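HeLa cells stably carrying EGFP interrupted by mutant beta-globin intron 2 (IVS2-705) treated 2 days at 37C with compound; 500 nM antisense PNA as control. Correct splicing read as total peak GFP intensity per well by laser-scanning cytometry.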

Assay [6] addresses Cytochrome P450 2C19 (Homo sapiens) (UniProt P33261). Description: qHTS Assay for Inhibitors and Substrates of Cytochrome P450 2C19 (AID 899). Further: potency means the concentration at half of the fitted maximal effect; nearly all actives have a fitted effect of over 60% in size. Summed up: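 Human CYP2C19 (5nM) with Luciferin-H EGE at 10uM (its KM) in 50mM KPO4 was preincubated with compound for 10 min at 37C. NADPH regeneration started a 60 min 37C reaction. Luciferin was read by luminescence, normalized to 57uM ketoconazole.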

Structures are written as SMILES. “And” between values parts separate entries of the source, which are not always exact repeats. Equal values may be shown once. A number with no mark means an inactive call. Results filed as inconclusive are left out. The source made the active and inactive calls. Unless noted, the call rests on the fitted dose curve; in most records, active means well fitted curve in the direction sought with a large enough effect; inconclusive means small, poorly fitted or top-dose-only effect, or another doubt; inactive means no such curve, though single readings can be large; an effect the other way counts as inactive or inconclusive.

Cytochrome P450 3A4 (Homo sapiens), sequence (P08684 whole entry, looked up): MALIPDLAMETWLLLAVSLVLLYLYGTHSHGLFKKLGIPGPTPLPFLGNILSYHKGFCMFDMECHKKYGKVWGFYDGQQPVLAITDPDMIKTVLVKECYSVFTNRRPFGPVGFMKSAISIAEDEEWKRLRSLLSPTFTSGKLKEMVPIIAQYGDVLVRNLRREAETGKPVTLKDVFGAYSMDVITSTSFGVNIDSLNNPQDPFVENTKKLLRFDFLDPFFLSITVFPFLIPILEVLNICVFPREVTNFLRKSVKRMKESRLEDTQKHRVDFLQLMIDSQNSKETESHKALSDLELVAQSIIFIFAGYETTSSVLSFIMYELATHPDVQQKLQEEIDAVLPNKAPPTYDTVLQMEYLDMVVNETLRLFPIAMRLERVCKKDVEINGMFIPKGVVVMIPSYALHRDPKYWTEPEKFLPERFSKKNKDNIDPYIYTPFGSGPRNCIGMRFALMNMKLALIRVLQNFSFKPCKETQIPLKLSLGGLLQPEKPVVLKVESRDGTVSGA
Cytochrome P450 2C19 (Homo sapiens), sequence (P33261 whole entry, looked up): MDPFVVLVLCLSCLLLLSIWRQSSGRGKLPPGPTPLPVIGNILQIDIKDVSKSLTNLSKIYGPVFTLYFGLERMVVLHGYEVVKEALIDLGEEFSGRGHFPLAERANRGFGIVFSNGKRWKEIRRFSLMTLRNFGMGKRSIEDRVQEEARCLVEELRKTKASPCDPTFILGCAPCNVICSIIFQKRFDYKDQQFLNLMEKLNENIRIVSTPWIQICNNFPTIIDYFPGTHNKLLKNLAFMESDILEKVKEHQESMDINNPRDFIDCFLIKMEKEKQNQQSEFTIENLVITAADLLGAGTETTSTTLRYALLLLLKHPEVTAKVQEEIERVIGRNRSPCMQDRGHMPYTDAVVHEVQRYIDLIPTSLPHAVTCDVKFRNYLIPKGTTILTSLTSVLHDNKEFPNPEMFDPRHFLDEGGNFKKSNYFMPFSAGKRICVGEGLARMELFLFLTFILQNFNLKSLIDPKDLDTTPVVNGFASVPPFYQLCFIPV

Turning to `CO[C@@H]1C[C@H](O[C@H]2[C@@H](C)[C@H](O[C@@H]3O[C@@H](C)C[C@@H](N(C)C)[C@@H]3OC(C)=O)[C@H](C)C[C@]3(CO3)C(=O)[C@H](C)[C@H](OC(C)=O)[C@H](C)[C@H](C)OC(=O)[C@@H]2C)O[C@H](C)[C@@H]1OC(C)=O`, the Potency result (in assay [1]; in assay [2]; in the assay on 7G8; in the assay on AA1029; in the assay on CP194; in the assay on CP211) was “inactive” each time. For the same molecule, the Potency entry with CP215, with CP291, in the assay on P93_24, in the assay on P94_40, with PC26 and in the assay on TAB109 was “inactive” in each case.
On to `C[C@H](O)Cn1cnc2c1c(=O)n(C)c(=O)n2C`, for which the Potency result (in assay [1]; in assay [2]; with 7G8; in the assay on AA1029; with CP194; in the assay with CP211) was “inactive” throughout. The Potency result with CP215, with CP291, in the assay on CP335, with GB4, in the assay on P93_24 and with P94_40 was “inactive” each time. The Potency result in the assay on PC26, in the assay with TAB109 and in the assay on W2 was “inactive” throughout.
For the molecule `C[C@@H](C(=O)O)c1ccc(N2Cc3ccccc3C2=O)cc1`, in [3], the Potency entry is “inactive”.
For the molecule `C[C@@H]1C[C@H]2[C@@H]3C[C@H](F)C4=CC(=O)C=C[C@@]4(C)[C@]3(F)[C@H](O)C[C@]2(C)[C@@]1(O)C(=O)CO`, the Potency result in the assay on 7G8, in the assay with AA1029, with CP194, in the assay with CP211, with CP215 and in the assay on CP291 was “inactive” throughout. The Potency result in the assay on CP335, with GB4, with P93_24, in the assay with P94_40, with PC26 and in the assay with TAB109 was “inactive” each time. Also, in the assay with W2, the Potency entry is “inactive”.
On to `COc1cc(OC)c2c(c1Cl)O[C@@]1(C2=O)[C@H](C)CC(=O)C[C@@H]1OC`, for which, in assay [4], the Potency result is “inactive”.
On to `Fc1ccc(Nc2nc(-c3cccnc3)nc3ccccc23)cc1`, for which, in assay [5], the Potency result was “inactive”.
As for `COc1ccccc1OC[C@H](O)CO`, the Potency entry (in assay [1]; in assay [2]; in the assay with 7G8; in the assay on AA1029; with CP194; in the assay with CP211) was “inactive” in each case. Further, the Potency result with CP215, in the assay with CP291, in the assay with CP335, in the assay with GB4, with P93_24 and in the assay on P94_40 was “inactive” throughout. Further, the Potency entry with PC26, with TAB109 and in the assay on W2 was “inactive” in each case.
For the molecule `Cc1ccc2c(c1)c1c3n2CCN[C@H]3CCC1`, the Potency entry (in assay [2]; in the assay on CP211; in the assay with CP215; with CP291; with P93_24) was “inactive” in each case. The Potency with 7G8 was 6.31 µM (active).
With `COc1ccc([C@@H]2CC(=O)c3c(O)cc(O)cc3O2)cc1O`, the Potency in [3] is 15.8 µM (active); in assay [6], 5.01 µM (active) and 7.94 µM (active). The Potency result in assay [4] was “inactive”.
`CC(C)(C)NC[C@@H](O)COc1ccccc1C1CCCC1`: the Potency with 7G8 is 0.708 µM (active); with AA1029, 2.82 µM (active); in the assay on CP194 it was 5.73 µM (active); with CP215, 4.55 µM (active); in the assay with CP291, 4.05 µM (active); in the assay on CP335, 3.61 µM (active). Further, the Potency was 1.81 µM (active) with GB4; 2.24 µM (active) in the assay on P93_24; 3.98 µM (active) in the assay with P94_40; 6.42 µM (active) in the assay with PC26; 3.16 µM (active) in the assay with TAB109; 0.572 µM (active) with W2.
